Measured values: PubChem BioAssay (NCATS)
Inconclusive results are not listed. Calls of active or inactive are those of the source. Unless noted, the call rests on the fitted dose curve; in most records, active means well fitted curve in the direction sought with a large enough effect; inconclusive means small, poorly fitted or top-dose-only effect, or another doubt; inactive means no such curve, though single readings can be large; an effect the other way counts as inactive or inconclusive.

Legend:
[1] = Quantitative High-Throughput drug screen in 47 multiple myeloma cell lines against the NCATS MIPE library collection: PCM6_Riken cell viability assay (AID 1919870); further: nearly all actives have a fitted effect of over 30% in size; further: potency means the concentration at half of the fitted maximal effect
Method in brief: (§1)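 500 cells/well; MIPE 4.0 drugs pin-transferred; 48 h, 37C, 5% CO2. CellTiter-Glo, 5 min RT, luminescence. Controls: DMSO 100%, media 0%.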

[2] = Quantitative High-Throughput drug screen in 47 multiple myeloma cell lines against the NCATS MIPE library collection: RPMI8226_ATCC cell viability assay (AID 1919871); further: nearly all actives have a fitted effect of over 30% in size; further: potency means the concentration at half of the fitted maximal effect
Method in brief: as §1

[3] = Quantitative High-Throughput drug screen in 47 multiple myeloma cell lines against the NCATS MIPE library collection: KMS28BM_JCRB cell viability assay (AID 1919874); further: nearly all actives have a fitted effect of over 35% in size; further: potency means the concentration at half of the fitted maximal effect
Method in brief: as §1

[4] = qHTS drug screen for cell cycle checkpoint inhibitors in PARPi-resistant BRCA-mutant ovarian cancer cell lines. (AID 1963452; calls by dose curve); settings: PEO1/OlaR viability, CellTiter-Glo luminescence, 96 h, stronger effect = lower value
Method in brief: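 PEO1, PEO4 and PEO1/OlaR ovarian cancer cells, 600 per well, exposed 96 h at 37C to a dilution series. Viability read by CellTiter-Glo luminescence, normalized to DMSO and empty wells; activity summarized as Z-AUC.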

[5] = qHTS for identification of novel therapeutic agents for treatment of microphthalmiaassociated transcription factor (MiT) renal cell carcinoma (RCC) (AID 1963991); settings: CellTiter-Glo, 48 h, stronger effect = lower value
Method in brief: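 Viability of three TFE3-fusion renal carcinoma lines measured by CellTiter-Glo after 48 h treatment with each of 1912 compounds at 11 concentrations. Responses scaled between DMSO (100%) and empty wells (0%) before curve fitting.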

[6] = Quantitative High-Throughput drug screen in 47 multiple myeloma cell lines against the NCATS MIPE library collection: KMS11_JCRBsus cell viability assay (AID 1919873); further: nearly all actives have a fitted effect of over 50% in size; further: potency means the concentration at half of the fitted maximal effect
Method in brief: as §1

[7] = qHTS profiling for inhibitors of Plasmodium falciparum proliferation (AID 504749);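 further: 0% = DMSO vehicle and full inhibition = artemisinin control; nearly all actives have a fitted effect of over 60% in size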; settings: P. falciparum in erythrocytes, SYBR Green DNA, 72 h, at 28.7 µM (top of the series)
Method in brief: (§2)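 SYBR Green fluorescence (ex 485 nm, em 535 nm) reports parasite DNA after 72 h compound exposure of infected red cells at 0.3% parasitemia, 2.5% hematocrit; signal normalized to 0.29 uM artemisinin and vehicle wells.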

3D7 = experiment: as above; settings: P. falciparum in erythrocytes, SYBR Green DNA, 72 h; series mostly up to 28.7 µM
Method in brief: as §2

[8] = measured here: PEO1 parental Z-AUC
[9] = TFE3-RCC UOK109 viability, measured here: UOK109 Z-AUC
[10] = TFE3-RCC viability, measured here: UOK124 Z-AUC
[11] = TFE3-RCC viability, measured here: UOK145 Z-AUC

Row | SMILES | Potency [1] | Potency [2] | Potency [3] | Z-AUC [4] | Z-AUC [4, 8] | Z-AUC ([4]; measured here: PEO4 Z-AUC) | z-score [5, 9] | z-score [5, 10] | z-score [5, 11] | Potency [6] | activity, negative = inhibition ([7]; parasite line A) | activity, negative = inhibition ([7]; parasite line B) | Potency (3D7)
1 | C[C@@H]1C[C@H]2[C@@H]3CCC4=CC(=O)C=C[C@]4(C)[C@@]3(F)[C@@H](O)C[C@]2(C)[C@@]1(O)C(=O)CO | inactive | 0.0166 µM (active) | inactive | 0.337 (inactive) | 1.75 | 0.58 | 0.745 | 0.108 | -1.45 |  |  |  | 
2 | CC[C@H](CC#N)OC(=O)N[C@@H](C)c1cccc(NC(=O)Nc2ccc(-c3cnco3)c(OC)c2)c1 | 1.32 µM (active) | 2.64 µM (active) | 2.09 µM (active) | 0.186 (inactive) | -0.393 | -0.852 |  |  |  | 0.372 µM (active) |  |  | 
3 | CCCCc1ccc(NS(=O)(=O)c2ccc(C)c(C(=O)N3CCN(c4cccc(C)c4C)CC3)c2)cc1 | 26.4 µM (active) | 20.9 µM (active) | 16.6 µM (active) | 1.4 (inactive) | 1.5 | 1.44 |  |  |  |  |  |  | 
4 | CS(=O)(=O)c1ccc(C2=C(c3ccccc3)C(=O)OC2)cc1 | inactive | inactive | inactive |  |  |  | 0.605 | 0.766 | 0.708 | inactive | 0.606% (inactive) | 18.5% (inactive) | inactive
5 | CN1CCN(c2cccc(Nc3nc4c(-c5ccc(S(C)(=O)=O)cc5)cccn4n3)c2)CC1 | 7.43 µM (active) | 9.35 µM (active) | 0.743 µM (active) | 0.515 (inactive) | 0.358 | 0.131 |  |  |  |  |  |  | 
6 | CCC(C)SSc1ncc[nH]1 (stereo unspecified) | 7.43 µM (active) | 23.5 µM (active) | 9.35 µM (active) | -1.01 (inactive) | -0.667 | -0.908 |  |  |  |  |  |  | 
7 | NCc1c[nH]c(=S)n1[C@H]1CCc2c(F)cc(F)cc2C1 | 2.96 µM (active) | 26.4 µM (active) | 20.9 µM (active) | -0.555 (inactive) | -0.422 | -0.786 |  |  |  | 20.9 µM (active) |  |  | 
8 | COc1cc2c(cc1OC)CC(=O)N(CCCN(C)C[C@H]1Cc3cc(OC)c(OC)cc31)CC2 | inactive | 11.8 µM (active) | inactive | 0.967 (inactive) | 0.523 | 0.443 |  |  |  |  | -2.12% (inactive) | -3.25% (inactive) | inactive
9 | CC1CCN(c2cc(N3CCN(C)CC3)ccc2NC(=O)c2cc(C#N)c[nH]2)CC1 | 7.43 µM (active) | 18.7 µM (active) | inactive | -1.13 (inactive) | -0.115 | 0.801 |  |  |  | inactive |  |  | 
10 | N#CC1(c2cccc(C(=O)Nc3cc(Oc4ccc5nc(NC(=O)C6CC6)sc5n4)ccc3F)c2Cl)CC1 | 14.8 µM (active) | 1.05 µM (active) |  | -0.948 (inactive) | -1.21 | -0.816 |  |  |  |  |  |  | 
11 | CN(C)CC[C@H](CSc1ccccc1)Nc1ccc(S(=O)(=O)NC(=O)c2ccc(N3CCN(Cc4ccccc4-c4ccc(Cl)cc4)CC3)cc2)cc1[N+](=O)[O-] | 0.0526 µM (active) | 4.18 µM (active) | 1.87 µM (active) | -0.74 (inactive) | 0.0363 | -1.54 |  |  |  |  |  |  | 
12 | O=C(Nc1cccc(Cl)c1)Nc1ncc(CCNc2ncnc3ccsc23)s1 | 5.26 µM (active) | 5.9 µM (active) |  | -0.664 (inactive) | -1.1 | -1.17 |  |  |  | 11.8 µM (active) |  |  | 
13 | Cc1nn(Cc2ccccc2Cl)c(C)c1CN(C)CC(O)COc1ccc(Cl)cc1 (stereo unspecified) | 18.7 µM (active) | 20.9 µM (active) | 33.2 µM (active) | 0.675 (inactive) | 0.673 | 0.908 |  |  |  | 23.5 µM (active) |  |  | 
14 | CN1N=C(N)c2cn([C@@H]3O[C@H](COP(=O)(O)O)[C@@H](O)[C@@H]3O)c3ncnc1c23 | 1.05 µM (active) | 0.105 µM (active) | 23.5 µM (active) | -0.375 (inactive) | -0.488 | -0.707 |  |  |  |  |  |  | 
15 | Cn1c(=O)c(-c2c(Cl)cccc2Cl)cc2cnc(Nc3cccc(C(=O)O)c3)nc21 | 0.0469 µM (active) | inactive | inactive | 0.595 (inactive) | 0.413 | 0.693 |  |  |  | inactive |  |  | 
16 | CN1CCN2c3ncccc3Cc3ccccc3C2C1 (stereo unspecified) | inactive | inactive | inactive | -0.118 (inactive) | -0.0867 | 0.472 | 0.418 | 0.445 | 0.581 | inactive | -2.79% (inactive) | 7.38% (inactive) | inactive
17 | O[C@@H](COc1cccc2ncccc12)CN1CCN(C2c3ccccc3[C@@H]3[C@H](c4ccccc42)C3(F)F)CC1 (stereo partly specified) | 10.5 µM (active) | 20.9 µM (active) |  | -1.07 (inactive) | -1.13 | -0.777 |  |  |  | 4.18 µM (active) |  |  | 
18 | OC1CCC(Nc2ncc3nc(Nc4c(F)cc(F)cc4F)n([C@@H]4CCOC4)c3n2)CC1 (stereo partly specified) | 18.7 µM (active) | inactive | inactive |  |  |  |  |  |  |  |  |  | 
